Reference: PubChem BioAssay AID489043 (National Center for Advancing Translational Sciences (NCATS), 2010)
Inconclusive results are not listed. Calls of active or inactive are those of the source. Calls follow the shape of the dose curve; as a rule, active = well fitted activation curve with a large enough effect; inconclusive = small, poorly fitted or top-dose-only effect; inactive = flat fitted curve, though single readings scatter.

These molecules were tested against Relaxin receptor 2 (Homo sapiens) (UniProt Q8WXD0) (assay: qHTS Assay for Agonists of the Relaxin Receptor RXFP1: RXFP2 Hit Validation). Details: HEK293 RXFP2 cAMP TR-FRET, 30 min; series mostly up to 115 µM; activation: at the top concentration.
Outline: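 HEK293 cells expressing RXFP2, cultured 16-24 hr, treated 30 min at 37C with compounds plus PDE4 inhibitor Ro 20174. cAMP measured by HTRF TR-FRET; EC50 from Hill fits, normalized to buffer and 29 nM porcine relaxin.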
Also: nearly all actives have a fitted effect of over 65% in size.
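For activation in this document: 0% = buffer only basal cAMP and 100% = 29 nM porcine relaxin.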
Potency is read from the fitted curve at half-maximal effect.

Sequence of Relaxin receptor 2 (Homo sapiens) (Q8WXD0 whole entry, looked up): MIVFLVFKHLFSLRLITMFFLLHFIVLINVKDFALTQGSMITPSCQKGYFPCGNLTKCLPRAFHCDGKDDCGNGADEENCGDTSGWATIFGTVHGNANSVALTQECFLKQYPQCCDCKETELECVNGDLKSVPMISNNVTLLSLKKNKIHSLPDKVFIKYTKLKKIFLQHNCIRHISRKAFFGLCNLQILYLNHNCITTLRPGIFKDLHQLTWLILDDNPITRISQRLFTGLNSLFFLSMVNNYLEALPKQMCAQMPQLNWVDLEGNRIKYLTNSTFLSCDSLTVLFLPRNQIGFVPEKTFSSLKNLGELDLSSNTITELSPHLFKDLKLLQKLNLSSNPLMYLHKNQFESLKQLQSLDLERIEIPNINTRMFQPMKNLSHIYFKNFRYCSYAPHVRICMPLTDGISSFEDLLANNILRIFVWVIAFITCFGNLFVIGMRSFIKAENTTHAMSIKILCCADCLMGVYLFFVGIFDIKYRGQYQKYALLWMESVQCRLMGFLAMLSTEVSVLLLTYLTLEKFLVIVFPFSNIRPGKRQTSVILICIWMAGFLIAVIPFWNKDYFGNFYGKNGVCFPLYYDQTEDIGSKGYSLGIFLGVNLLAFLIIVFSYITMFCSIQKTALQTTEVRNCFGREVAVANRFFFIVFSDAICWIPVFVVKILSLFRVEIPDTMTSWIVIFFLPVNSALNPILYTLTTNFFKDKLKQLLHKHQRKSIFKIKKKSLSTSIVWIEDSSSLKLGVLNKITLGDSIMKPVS

| SMILES | activation | Potency |
| --- | --- | --- |
| Nc1cc2ccncc2c2ccccc12 | 4.43% (inactive) |  |
| O=C(Nc1ccccc1)c1ccccc1NC(=O)C1CCCCC1 | 5.98% [at 125 µM] (inactive) |  |
| Cc1ccccc1NC(=O)CNc1ccccc1C(=O)NCc1ccco1 | 2.32% [at 125 µM] (inactive) |  |
| O=C(O)CNC(=O)c1ccccc1NC(=O)c1ccco1 | 8.14% [at 125 µM] (inactive) |  |
| Cc1cc(NC(=O)c2ccccc2F)nc2c1c(=O)oc1ccccc12 |  | 15.4 µM (active) |
| Cc1cc(NC(=O)CSc2ncnc3c2cnn3-c2cccc(Cl)c2)no1 | 18.2% [at 44.7 µM] (inactive) |  |
| Nc1c(Cl)cc(-c2[nH]c3cc(C(=O)NCCO)ccc3c(=O)c2O)cc1Cl |  | 34.6 µM (active) |
| Cc1cccc(-c2nnc(SCC(=O)NC3CC3)n2C)c1 | -25.5% (inactive) |  |
| O=C(Nc1ccccc1C(=O)NCCN1CCOCC1)c1ccco1 | 4.33% [at 125 µM] (inactive) |  |
| Cc1ccc(CN(C)C(=O)c2ccc3c(c2)NC(=O)CS3)o1 | -25.2% (inactive) |  |
| CCN(CC)S(=O)(=O)c1ccc2c(c1)N(CC(=O)NCc1ccccn1)C(=O)CO2 |  | 34.6 µM (active) |
| O=C(O)c1cccc(CSc2nnc(Cc3ccccc3)o2)c1 | 3.94% [at 44.7 µM] (inactive) |  |
| COC(=O)Cn1cnc2c(C#N)c3n(c2c1=O)CCCCC3 |  | 9.77 µM (active) |
| COc1ccc(C(=O)Nc2ccc(S(=O)(=O)Nc3onc(C)c3C)cc2)c(OC)c1 |  | 9.43 µM (active) |
| COCCNC(=O)NC(=O)COC(=O)C12CC3CC(CC(NC(C)=O)(C3)C1)C2 | 4.39% [at 44.7 µM] (inactive) |  |
| CC(=O)c1sc(NC(=O)C(C)C)nc1C |  | 15.4 µM (active) |
| C=C[C@@]1(C)CC(=O)[C@]2(O)[C@@]3(C)[C@@H](O)CCC(C)(C)[C@@H]3[C@H](O)[C@H](OC(C)=O)[C@@]2(C)O1 |  | 0.0488 µM (active) |

| SMILES | activation | Potency |
| --- | --- | --- |
| CCn1c(SCC(=O)Nc2ccc(NC(C)=O)cc2)nc2c1c(=O)n(C)c(=O)n2C |  | 27.5 µM (active) |
| O=C(Cn1cnc2c(nnn2-c2ccc(F)cc2)c1=O)NCC1CCCO1 (stereo not drawn) |  | 11 µM (active) |
| COc1cccc(C(=O)CSc2nnc(-c3cc(OC)cc(OC)c3)o2)c1 |  | 10.9 µM (active) |
| CCOC(=O)CSc1nc(=O)n2cc(C)ccc2n1 | 21.2% (inactive) |  |
| Cc1ccc(C(=O)Nc2cccc(C(F)(F)F)c2)cc1NC(=O)c1cnnc2ccccc12 | 5.25% (inactive) |  |
| Cc1ccc(CN(C)C(=O)c2ccccc2NC(=O)c2ccccc2)o1 | -1.29% [at 125 µM] (inactive) |  |
| COc1ccc(CNC(=O)CN2C(=O)NC(C)(c3cccc(Br)c3)C2=O)cc1 (stereo not drawn) | 0.421% (inactive) |  |
| CCOP1(=O)OCC2OC(n3cnc4c(N)ncnc43)C(O)C2O1 (stereo not drawn) |  | 7.76 µM (active) |
| Cc1cc(C)nc(NS(=O)(=O)c2ccc(N3C(=O)c4ccccc4C3=O)cc2)n1 |  | 29.8 µM (active) |
| N#Cc1c(N)nc(SCC(=O)C23CC4CC(CC(C4)C2)C3)c(C#N)c1-c1ccc(Cl)cc1 |  | 12.3 µM (active) |
| CCc1cc2c(=O)nc3n(c2s1)Cc1ccccc1/C3=C(/O)c1cccc([N+](=O)[O-])c1 |  | 6.16 µM (active) |
| CC[n+]1ccc(/C=C/c2ccc(N(C)C)cc2)c2ccccc21 | -21.1% (inactive) |  |
| O=C(Nc1ccccc1C(=O)NCCc1ccccc1)c1ccco1 | 0.452% [at 125 µM] (inactive) |  |
| CN(CC(=O)Nc1ccccc1Cl)C(=O)COC(=O)Cc1c(F)cccc1Cl | 0.312% [at 44.7 µM] (inactive) |  |
| C=C(C)C(=O)Nc1cccc(C2=NOC3(C2)C[C@@H](C(N)=O)N(C(=O)c2ccc(Cl)cc2)C3)c1 (stereo partly drawn) | 3.65% (inactive) |  |
| c1ccc(COn2nnc3ccccc32)c(COn2nnc3ccccc32)c1 | 1.12% [at 44.7 µM] (inactive) |  |
